IMPase cell inh: IMPase inhibition in cells; 120,000 tested, under 10 active; P97697; CHO-M1 cells, IP1 accumulation, HTRF TR-FRET ratio; inhibition (IP1 accumulation), % at 46.1 µM; active = well fitted curve in the direction sought with a large enough effect in the signal ratio, not every such curve was filed as active; inconclusive = small, poorly fitted or top-dose-only effect, or a change in a side signal; inactive = no such curve, though single readings can be large or run the other way; the % refers to the signal ratio;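 note: cells stimulated with carbachol in lithium chloride buffer; plate controls were DMSO basal wells for no effect and reference inhibitor wells for full effect; higher means more IMPase inhibition seen as more IP1 and lower FRET ratio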
Target sequence (P97697 whole entry, looked up): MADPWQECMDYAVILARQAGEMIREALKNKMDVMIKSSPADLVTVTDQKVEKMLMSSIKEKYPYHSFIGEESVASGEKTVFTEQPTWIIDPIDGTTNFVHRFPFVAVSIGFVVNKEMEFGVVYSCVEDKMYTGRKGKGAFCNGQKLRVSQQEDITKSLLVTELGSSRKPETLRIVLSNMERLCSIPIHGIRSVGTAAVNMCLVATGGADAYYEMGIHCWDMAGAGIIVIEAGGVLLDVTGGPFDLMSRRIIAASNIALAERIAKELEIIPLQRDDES
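Elevated IP1 in lysates lowers TR-FRET signal (665/620 ratio and 620 channel reported). Cells were CHO-M1, given carbachol (50 uM as added) plus 50mM LiCl, pH 7.4, 30 min, 37C; compounds titrated up to 46 uM; AC50 by Hill equation.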
HPGD inh: HPGD (human) dehydrogenase inhibition. P15428. purified HPGD, NADH fluorescence kinetic, PGE2 substrate. Potency, µM, for inactives: at the top dose activity change, negative = inhibition, most hits filed as inhibitors. actives 4.3% (n = 150,000); note: potency is the fitted concentration of half-maximal effect
Target sequence (P15428 whole entry, looked up): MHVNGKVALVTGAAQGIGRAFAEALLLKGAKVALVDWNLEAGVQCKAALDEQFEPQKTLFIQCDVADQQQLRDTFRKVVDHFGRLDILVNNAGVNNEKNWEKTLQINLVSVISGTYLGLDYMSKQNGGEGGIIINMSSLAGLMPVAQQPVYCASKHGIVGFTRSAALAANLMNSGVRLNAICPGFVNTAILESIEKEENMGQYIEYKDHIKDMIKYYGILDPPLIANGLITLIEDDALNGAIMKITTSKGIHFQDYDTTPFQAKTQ
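NADH formation kinetics: reaction with 30 uM PGE2 and 1 mM NAD+ (final), 20 nM enzyme, Tris-HCl pH 8 with Tween 20, after 15 min compound preincubation at room temperature. Fluorescence change, last versus first of five reads.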
ALDH1A1 block: blocks purified human ALDH1A1 activity | actives 7.3% (n = 220,000) | Potency, µM (titrated, usually from 75.3 µM), inactives show top-dose activity, negative = inhibition, usual class: inhibitors | Purified ALDH1A1, NADH fluorescence, propionaldehyde substrate | P00352;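 note: potency is the fitted concentration of half-maximal effect; plate controls were no enzyme wells and a reference inhibitor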
* = called active by the depositor; ? = inconclusive; / = no result given; ! = a repeat was not active; [ ] = dose if it differs, or a comment. Compounds with a hit are over-represented: about 9% of the library has one in this group of screens. Unless noted, calls come from the whole dose curve; as a rule, active = well fitted inhibition curve with a large enough effect (not every such curve was filed as active); inconclusive = small, poorly fitted or top-dose-only effect, or another doubt; inactive = no such curve, though single readings can be large or run the other way. Unless noted, % is set by controls: 0 for no effect and ±100 for the full control effect.

SMILES | IMPase cell inh | HPGD inh | ALDH1A1 block
Cc1cc([N+](=O)[O-])nn1CCCC(=O)Nc1sc2c(c1C(N)=O)CCCC2 | -4 | 4.5µM* | 7%
O=C(CN(Cc1cccs1)S(=O)(=O)c1ccc(S(=O)(=O)N2CCCCC2)cc1)Nc1ccccc1 | / | -6% | 9%
CC1(C(=O)NCCCNc2ncc(C(F)(F)F)cc2Cl)C=CC2(CCCCC2)N1C(=O)c1ccccc1 (stereo not given) | / | -27% | ?
CCOC(=O)C1CCN(C(=O)C(C)Oc2ccc(Br)cc2)CC1 (stereo not given) | / | / | -8%
CCc1ccc(C(=O)NCC2COc3ccccc3O2)o1 (stereo not given) | 22 | 18µM* | -10%
CCc1ccc(OCC(=O)N2CCN=C2c2ccccc2)cc1 | -4 | -18% | -2%
O=[N+]([O-])c1ccc2ncnc(Nc3ccc4c(c3)OCCO4)c2c1 | / | / | 0.35µM*
NNC(=O)c1ccc(-c2ccccc2F)cc1 | / | / | 1.1µM*
O=C(c1cc(-c2cccc(O)c2)on1)N1CCOCC1 | 1 | -26% | ?
Cc1cnc(NC(=O)CSc2nnc(N)s2)s1 | / | / | 5%
C=CCNC(=S)NN=C1CCCCCCC1 | / | / | 0.89µM*
COc1ccc(NC(=O)C2CCCN2C(=O)NCc2ccccc2)cc1 (stereo not given) | / | / | 4%
COc1cc(C2C3=C(CC(C)(C)CC3=O)OC(N)=C2[N+](=O)[O-])ccc1O (stereo not given) | -2 | / | ?
CSc1ccc(/C=N/Nc2nc(C)cc(=O)[nH]2)cc1 | / | / | -4%
Cc1cccc2c(SCC(=O)NCC3CCCO3)nc(-c3ccc(F)cc3)nc12 (stereo not given) | -1 | -16% | -4%
N#CCCN(Cc1cccnc1)C(=S)NCc1ccco1 | / | / | 18µM*
CC1=C/C(=N/O)C([C@H]2C=C(C)CC(C)(C)[C@@H]2O)C(C)(C)C1 (stereo not given in full) | / | -5% | 7%[13.5 µM]
CC(=O)OC1C[C@@]2(C)C(c3ccoc3)OC(=O)C3O[C@@]32[C@]2(C)C(OC(C)=O)CC3C(C)(C)C(OC(C)=O)CC(OC(C)=O)[C@@]3(C)C12 (stereo not given in full) | / | 21% | 5%
COc1ccc2c(c1)C(C1=C(O)CC(C)(C)CC1=O)C1=C(CC(C)(C)CC1=O)O2 (stereo not given) | 14 | -9% | -3%
COc1cc(/C=C2\SC(=O)N(Cc3ccc(Cl)cc3)C2=O)cc([N+](=O)[O-])c1O | / | / | 2.5µM*
Cc1cccc(N(Cc2ccccc2)C(=O)CCl)c1 | / | / | 0.28µM*
Cc1noc(C)c1COc1ccc(C(=O)NCC2CCCO2)cc1 (stereo not given) | 8 | ? | -4%
CCOc1ccc(CC(=O)NNC(=S)NC2CCCCC2)cc1OCC | -9 | -7% | 7%
CC1CC1C(=O)OCc1cc(=O)n2cc(Br)ccc2n1 (stereo not given) | -23 | -7% | -14%
CCOC(=O)CSc1nnnn1-c1cc(OC)ccc1OC | -8 | -15% | -16%
SMILES | IMPase cell inh | HPGD inh | ALDH1A1 block
Cc1ccc(S(=O)(=O)N2CCN(S(=O)(=O)N3CCOCC3)CC2)c(C)c1 | -2 | -10% | 13µM*
C=CCn1c(SCC(=O)NC(=O)NC)nnc1C1CCCCC1 | / | / | 3%
Cc1ccc(C2C3=C(CC(C)(C)CC3=O)NC3=C2C(=O)CC(C)(C)C3)o1 | 2 | -10% | ?
COc1ccc(C)cc1NC(=O)CC1COc2ccccc2O1 (stereo not given) | / | / | -1%
CCCCc1nc2c(c3c1C[C@H](C)OC3)CN(C(=O)Cc1cccs1)CC2 | / | -7% | 3%[13.5 µM]
CCOC(=O)N1CCN(C(=S)NC)CC1 | -2 | -12% | 5%
COC(=O)c1ccccc1S(=O)(=O)N1CCc2nc(-c3ccccc3)c3c(c2C1)CO[C@@H](C)C3 | / | -10% | ?
CCC1(C)SC(N)=NN1C(C)=O (stereo not given) | / | / | 7%
COc1cc(NC(=O)Cn2ccsc2=N)c(C)cc1[N+](=O)[O-] | / | / | -9%
O=C(O)c1ccc(S(=O)(=O)N(Cl)Cl)cc1 | / | -8% | ?
COc1ccc2nc(S(=O)Cc3ncc(C)c(OC)c3C)[nH]c2c1 (stereo not given) | 1[20.6 µM] | 28µM* | -2%[20.9 µM]
COc1cc(SC)ccc1C(=O)N(Cc1ccccc1)c1ccccn1 | / | / | 3%
CC(=O)CC(=O)Nc1ccc(C(N)=O)cc1 | / | / | 2%
CN(C)CCN(C(=O)c1ccc(N2C(=O)CCC2=O)cc1)c1nc2cc3c(cc2s1)OCO3 | / | / | 20µM*
CCCCCCCCCC(=O)NNC(=O)c1c(O)c2ccccc2n(CCC)c1=O | / | / | 5%
O=c1[nH]c(-c2ccccc2F)nc2c1sc(=S)n2Cc1ccccc1 | -2 | 10µM* | 13%
O=C(CN(C(=O)Cn1nnc(-c2cccs2)n1)c1ccc2c(c1)OCCO2)NCc1ccccc1 | 6 | -16% | ?
Cc1cc(C)nc(-n2ncc3c2CC(c2ccccc2)CC3=O)n1 (stereo not given) | / | 28µM* | -23%
Clc1cccc(-c2nnc3n2CCCCC3)c1 | / | / | 3%
Cc1c(-c2ccccc2)nc2ccccc2c1C(=O)NCc1cccs1 | -8 | ? | 14µM*
CC(=O)c1cccc(NC(=O)c2ccc(NS(C)(=O)=O)cc2)c1 | 11 | 13µM* | 10%
Cc1c(Cl)c([N+](=O)[O-])nn1CCCC(=O)NCCc1ccccc1 | / | / | -4%
Cc1onc(-c2c(Cl)cccc2Cl)c1C(=O)NC(=S)Nc1sc2c(c1C(N)=O)CCC(C)C2 (stereo not given) | 3 | -5% | 19µM*
CCN(CC)CCC[C@H](C)Nc1c2ccc(Cl)cc2nc2ccc(OC)cc12 | 12[20.6 µM] | ? | ?
Cc1cc(C)n(CCc2nc(-c3cc4ccccc4o3)cs2)n1 | 8 | -11% | ?
SMILES | IMPase cell inh | HPGD inh | ALDH1A1 block
COC(=O)c1ccc(N(C(=O)c2ccco2)C(C(=O)NC2CCCC2)c2ccco2)cc1 (stereo not given) | 5 | 4% | ?
CCc1nc(SCC(=O)NCCc2ccc(OC)c(OC)c2)c2c(=O)n(C)c(=O)n(C)c2n1 | -2 | -4% | 2%
CCOC(=O)C1=NN(c2cccc(Cl)c2)C2=NC(C)=C(C(=O)OC)C(c3cccs3)N12 (stereo not given) | 1 | -1% | 0%
CCN1CCN(C(=S)NCC(C)C)CC1 | / | -4% | -4%
OCCSCc1cc(Cl)cc(Cl)c1O | / | 0% | -11%[13.5 µM]
O=S(=O)(NCCNC/C=C/c1ccc(Br)cc1)c1cccc2cnccc12 | / | -25% | 22µM*!
Cc1ccc(NC(=O)CSCc2n[nH]c(=O)[nH]2)c(Br)c1 | / | / | 10%
O=C(c1ccccc1)c1ccc(Oc2ncccn2)cc1 | 7 | -20% | -3%
O=C(OCn1ncc(Cl)c(Cl)c1=O)c1ccccc1Cl | -14 | -28% | 2µM*
O=C(/C=C/c1ccccc1)NCCSCc1ccccc1 | / | 3.2µM* | 1µM*
CC(C)CSc1n[nH]c(N)n1 | / | / | 8%
COc1cc(/C=N/NC(=O)CC2(C)OCCCO2)ccc1OCc1ccc(Cl)cc1Cl | / | -22% | 0%
S=C(Nc1ccc2c(c1)Cc1ccccc1-2)Nc1ccc2c(c1)Cc1ccccc1-2 | / | -6% | 2%[13.5 µM]
Cn1c(C(=O)OCC(=O)NCc2cccs2)cc2sccc21 | ? | -21% | -7%
COc1ccccc1NCC(=O)n1nc(C)cc1C | / | / | 6%

Bioassay records deposited in PubChem BioAssay by National Center for Advancing Translational Sciences (NCATS).
